Sampled rows, rich in hits. Any-hit rate of the full collection: about 1.4%.
Akt phos inh = blocks phosphorylation of Akt | Neuro2A IGF-stimulated pAkt S473 HTRF, 20 min; active compounds read low | activity change, % for hits at 50 µM | AID 651550 | 0.32% of 360,000 active; in the data active = activity change below about -80%; inconclusive = mostly about -51% to -80%; note: % is set by controls: 0 for no effect and ±100 for the full control effect
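Neuro2A cells in DMEM with 0.5% FBS, overnight at 37 deg C, given compound at single 50 µM final, then IGF (6 nM final) for 20 min at 37 deg C. Lysed; phospho-Akt Ser473 by HTRF after 24 h, 665/615 ratio.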
PTAP TSG101 blk = blocks PTAP/TSG101 interaction to inhibit HIV-1 budding; Fluorescence polarization, FITC-PTAP peptide / Tsg101 binding; Potency, µM (doses to about 115 µM), for inactives: at the highest dose activity change, negative = inhibition, actives largely listed as inhibitors; 340,000 tested, under 10 active; AID 493005; active = well fitted inhibition curve with a large enough effect in the main read-out, with a control signal flat, not every such curve was filed as active; inconclusive = small, poorly fitted or top-dose-only effect, or effect the other way, or a change in a side signal; inactive = no such curve, though single readings can be large or run the other way; note: potency is the fitted concentration of half-maximal effect; % of control where 0% means no effect
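Fluorescence anisotropy tracks displacement of a FITC-tagged PTAP peptide (50 nM) from the Tsg101 binding domain (10 uM), following a 20 min room-temperature incubation at pH 7.5.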
Vif-APOBEC3F blk = blocks the Vif interaction with APOBEC3F. AID 602313. HeLa A3F-eYFP + Vif (tagged APOBEC3F with the HIV-1 protein that degrades it), YFP fluorescence increase. 0.2% of 390,000 active. Potency, µM (doses to about 46.1 µM), without a hit: top-dose activity, negative = active; note: potency is the fitted concentration of half-maximal effect; % of control where 0% means no effect; nearly all actives have a fitted effect of over 65% in size
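HeLa cells stably expressing A3F-eYFP plus Vif, plated and incubated overnight at 37 deg C, then exposed to compounds overnight at 37 deg C. Blocked degradation read as raised yellow fluorescence (Ex 488/Em 500-530).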
Vif-APOBEC3G blk = blocks the Vif interaction with human APOBEC3G; HeLa A3G-eYFP + Vif (tagged APOBEC3G with the HIV-1 protein that degrades it), YFP fluorescence, overnight; 0.076% of 410,000 active; AID 602310; Potency, µM (series often up to 46.1 µM), without a hit: top-dose activity, negative = active, actives largely listed as inhibitors; Q9HC16; note: potency is the fitted concentration of half-maximal effect; % is set by controls: 0 for no effect and ±100 for the full control effect; nearly all actives have a fitted effect of over 60% in size
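Read-out is eYFP fluorescence (Ex 488/Em 500-530) from Vif-expressing HeLa A3G-eYFP cells; more signal means A3G escaped Vif-mediated degradation. Cells plated overnight, compound pinned in, incubated overnight at 37 deg C.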
12-LOX inh = inhibitors of human 12S-lipoxygenase ALOX12; Potency, µM (highest dose often 108 µM), for inactives: top-dose activity change, negative = inhibition, usual class: inhibitors; AID 1671190; 1.1% of 580,000 active; purified 12hLO, xylenol orange hydroperoxide absorbance; note: potency is the fitted concentration of half-maximal effect; % is set by controls: 0 for no effect and ±100 for the full control effect
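Purified human 12hLO at 150 nM in 25 mM Hepes, 0.01% Triton X-100, pH 7.0, preincubated 15 min at room temperature with compound. Reaction started with 40 uM arachidonic acid, 30 min at room temperature. Hydroperoxide measured by Fe-xylenol orange, 573/405 nm absorbance ratio.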
S-ASM inh = human S-ASM enzyme inhibition; P17405; placental ASM, HMU-PC fluorogenic substrate, 60 min; Potency, µM (top dose mostly 57.5 µM), inactives show at the highest dose activity change, negative = inhibition, actives largely listed as inhibitors; 0.006% of 340,000 active; AID 504937; note: potency is the fitted concentration of half-maximal effect
Target sequence (P17405 47-631 limits assumed): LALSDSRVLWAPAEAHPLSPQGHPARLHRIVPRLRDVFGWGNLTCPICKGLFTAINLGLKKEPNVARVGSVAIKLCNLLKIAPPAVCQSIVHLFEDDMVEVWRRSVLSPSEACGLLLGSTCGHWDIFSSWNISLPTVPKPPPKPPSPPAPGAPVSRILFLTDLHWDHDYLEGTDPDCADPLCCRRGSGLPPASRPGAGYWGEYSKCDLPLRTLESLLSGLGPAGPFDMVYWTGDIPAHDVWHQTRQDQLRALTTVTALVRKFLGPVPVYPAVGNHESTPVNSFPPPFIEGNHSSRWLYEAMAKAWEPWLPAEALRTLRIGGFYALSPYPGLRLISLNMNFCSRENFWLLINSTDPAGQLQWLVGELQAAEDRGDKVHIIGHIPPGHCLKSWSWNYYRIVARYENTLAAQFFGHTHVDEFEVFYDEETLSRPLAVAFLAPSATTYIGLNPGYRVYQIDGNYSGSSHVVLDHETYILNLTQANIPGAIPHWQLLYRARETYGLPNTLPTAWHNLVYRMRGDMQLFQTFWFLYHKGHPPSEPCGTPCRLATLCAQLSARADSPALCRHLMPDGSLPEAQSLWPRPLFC
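Fluorescence read-out (Ex 386 nm, Em 447 nm) after stopping the reaction at pH 10. Enzyme: ASM from human placenta; substrate HMU-PC0, 9 uM final; 60 min, 37 °C. Compound preincubation 10 min, ambient temperature.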
Active calls of the source: *; i = inactive; ? = inconclusive; . = no result shown; ! = not confirmed by another sample; [ ] = dose if it differs, or a comment. Unless noted, calls come from the whole dose curve; as a rule, active = well fitted curve in the direction sought with a large enough effect; inconclusive = small, poorly fitted or top-dose-only effect, or another doubt; inactive = no such curve, though single readings can be large; an effect the other way counts as inactive or inconclusive.

SMILES	Akt phos inh	PTAP TSG101 blk	Vif-APOBEC3F blk	Vif-APOBEC3G blk	12-LOX inh	S-ASM inh
CCCCn1c(O)c(/C=C2\C=Nc3ccccc32)c(=O)[nH]c1=O	i	?	15%	4%	11%	-12%
COc1ccc(CN2C(=O)NC(=O)/C(=C\c3ccco3)C2=O)cc1	i	-1%	-11%	-1%	40µM*	-9%
Cc1cccc(-n2c(O)c(C)c(=O)[nH]c2=S)c1	i	-8%	3%	5%	45µM*	4%
CCN1C(=O)NC(=O)/C(=C/c2cc(C)n(-c3sc(C)c(C)c3C#N)c2C)C1=O	i	-7%	0%	0%	?	-6%
Oc1cc2c(cc1O)[C@H]1c3ccccc3CN[C@H]1CC2	.	.	.	.	11µM*!	.
O=c1c2ccccc2nc(/C=C/c2ccccc2O)n1-c1ccc(Br)cc1	.	.	10µM*	-18%	-9%	.
CCCCn1c(C)c(C(=O)OCC)c2cc(O)ccc21	.	.	.	.	-1%	.
Clc1ccc(CNCCc2ccc3c(c2)OCO3)cc1	i	0%	0%	-8%	4.5µM*	-1%
CCc1ccc(CNCCc2ccc(OC)cc2)cc1	.	.	.	.	2.5µM*	.
Cc1noc(C)c1COc1ccc(CC(=O)N2CCCN(C)CC2)cc1	.	.	.	.	-33%	.
O=C(NC1CCS(=O)(=O)C1)c1cn(Cc2ccccc2)c2ccccc12 (centres undefined)	.	.	.	.	-1%	.
Oc1ccccc1/C=N/NP(=S)(c1ccccc1)c1ccccc1	i	0%	7%	-1%	20%	-11%
COC(=O)c1ccc(C2SCC(=O)Nc3n[nH]c(C)c32)cc1 (centres undefined)	.	.	.	.	8%	.
C[N+]1(CC(COCc2ccccc2)OC(=O)Cc2ccccc2)CCOCC1 (centres undefined)	i	-6%	-10%	1%	40µM*	9%
COCCNC(=O)Cn1cc(/C=C2\C(=O)NC(=O)N(c3ccccc3F)C2=O)c2ccccc21	i	-11%	-20%	0%	0%	-1%
c1ccc2c(c1)Nc1ccccc1S2	i	1%	-8%	-2%	0.11µM*	-1%
COc1ccc(/C=C/C=C2C(=O)NC(=S)NC2=O)cc1	i	5%	0%	-6%	35µM*	-1%
COc1cc2c(cc1CCc1ccccc1)N([S+](=O)([O-])c1ccc3c(c1)CCO3)CC21CCN(C(C)=O)CC1	.	.	.	.	-9%	.
CN(C)c1ccc([N+](=O)[O-])c2cnccc12	.	.	.	.	-5%	.
C=CCNC(=O)NC[C@H]1C[C@@H]2CCN1C[C@@H]2c1cc(C(CC)CC)nc(-c2ccncc2)n1	.	.	.	.	27%	.
NCC(CC(=O)O)c1ccc(Cl)cc1 (centres undefined)	-108%*	-2%	0%	2%	-8%	10%
COc1cc(/C=C2/SC(=S)N(Cc3ccccc3)C2=O)ccc1OCC(=O)O	i	-3%	-5%	-5%	28%	?
O=C1NC(=S)N(c2ccccc2)C(=O)/C1=C/c1ccco1	i	-2%	2%	3%	?	-15%
O=C1CSC(c2ccc(F)c(Br)c2)c2cn[nH]c2N1 (centres undefined)	.	.	.	.	-15%	.
COc1ccc(-n2c(/C=C/c3ccc(O)c(OC)c3)nc3ccccc3c2=O)cc1	i	1%	20µM*	-11%	?	16%
SMILES	Akt phos inh	PTAP TSG101 blk	Vif-APOBEC3F blk	Vif-APOBEC3G blk	12-LOX inh	S-ASM inh
COC(=O)c1nc(-c2ccc3c(n2)C(=O)C(N)=C(OC)C3=O)c(N)c(-c2ccc(OC)c(OC)c2O)c1C	i	0%	3%	0%	16µM*	-14%
CC12CCC(O)CC1CCC1[C@@H]2CCC2(C)C(C3=CC(=O)OC3)C(O)CC12O (some centres undefined)	.	.	.	.	-7%	.
COc1ccc(NC(=O)NC[C@H]2C[C@@H]3CCN2C[C@@H]3c2cc(-c3ccccc3Br)nc(C)n2)cc1	.	.	.	.	35µM*	.
CC(C)c1cccc(O)c(=O)c1	i	-4%	?	2%	14µM*!	0%
O=C(O)CC1(CNC(=O)Cn2ccc3c(Cl)cccc32)CCCCC1	.	.	.	.	-19%	.
COc1cccc(-n2c(/C=C/c3ccc(O)c(O)c3)nc3ccccc3c2=O)c1	i	2%	-3%	8%	32µM*	-3%
COCCOC(=O)c1c(N)n(Cc2ccccc2)c2nc3ccccc3nc12	i	-8%	-4%	-5%	0%	i
CCCN1CCc2cc(O)cc3c2C1Cc1ccc(O)c(O)c1-3 (centres undefined)	.	.	.	.	7.9µM*	.
COc1ccc(NC(=O)N2[C@H]3CC[C@@H]2c2cnc(-c4ccccc4)nc2C3)cc1OC	.	.	.	.	20%	.
NC[C@@H](CC(=O)O)c1ccc(Cl)cc1	.	.	.	.	2%	.
CC1=C(O)C(=O)C=C2C1=CC=C1[C@@]2(C)CC[C@@]2(C)[C@@H]3C[C@](C)(C(=O)O)CC[C@]3(C)CC[C@]12C	.	.	.	.	2.4µM*!	.
CC(C)COc1ccc(Cc2c(O)[nH]c(=S)[nH]c2=O)cc1	i	-2%	5%	2%	8.9µM*	-2%
O=C1Nc2ccccc2Sc2ccccc21	i	1%	-1%	-5%	?	0%
O=C(Nc1ccc2c(c1)OCCO2)N1[C@H]2CC[C@@H]1c1cncnc1C2	.	.	.	.	45%	.
CN1CCC(OC(=O)Cc2ccccc2)CC1	i	-10%	-10%	5%	?	3%
CCOc1cccc(N2C(=O)/C(=C/c3ccco3)C(=O)NC2=S)c1	i	-3%	0%	0%	11µM*	4%
O=C1CC(=O)N(c2cccc(Br)c2)C(=O)N1	i	-9%	?	-3%	-26%	5%
C=CCN1CCc2cccc3c2[C@H]1Cc1ccc(O)c(O)c1-3	i	-4%	0%	0%	7.9µM*	8%
CNc1oc(-c2ccc(C)cc2)nc1P(=O)(OC)OC	.	.	.	.	-9%	.
CCN(c1ccc(C(O)(C(=O)OC)C(F)(F)F)cc1)S(=O)(=O)c1ccccc1 (centres undefined)	-125%*	-3%	7%	0%	33%	4%

Assay outcomes (PubChem)
